The values that follow come from PubChem BioAssay (EPA / NIEHS).

Active and inactive are the calls of the source. The calls were made as follows: active = hit-call score of the fitted dose curve at least 0.9, where 1 is the maximum; inactive = score below 0.9.

A short description of assay [1]: ATG_CRE_CIS: Attagene CIS-FACTORIAL HepG2 Assay for human cAMP Responsive Element (CRE) binding protein 3 (AID 2282926). As to conditions: HepG2 CRE cis-reporter, Attagene multiplexed mRNA; actives raise or lower the signal. The procedure, abridged:
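Readout: fluorescently labelled reporter transcripts resolved by capillary electrophoresis after RT-PCR, taken 24 h post-dosing in transfected HepG2. Endogenous transcription factor activity drives each cis-element reporter; gain or loss of signal fitted relative to DMSO control.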

The nature of assay [2]: ATG_CMV_CIS: Attagene CIS-FACTORIAL HepG2 Assay for human CMV (Internal Marker) (AID 2282928).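 Also: endpoint acts as a background internal control marker rather than a target.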 The conditions noted are these: HepG2 CMV promoter reporter, transcription factor profiling; actives raise or lower the signal. The method, boiled down:
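Readout: fluorescent reporter cDNA fragments separated by capillary electrophoresis after RT-PCR and HpaI cut. Cells: HepG2 carrying transfected cis-promoter reporter constructs, dosed 24 h. Endpoint serves as background internal-marker control, fit bidirectionally versus DMSO.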

Assay [3] in a line: ATG_DR4_LXR_CIS: Attagene CIS-FACTORIAL HepG2 Assay for human Liver X Receptor (LXR), DR4 submotif (AID 2282929). As to conditions: HepG2 Attagene DR4 cis-reporter, mRNA transcription; actives raise or lower the signal. The method, boiled down: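 DR4 cis-reporter in HepG2, 24 h exposure. Detection: RT-PCR, 6-FAM labelling, CE fragment analysis. Endpoint fitted bidirectionally, DMSO = baseline.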

Assay [4] can be described thus: ATG_AP_1_CIS: Attagene CIS-FACTORIAL HepG2 Assay for human Activator Protein 1 (AP-1) (AID 2282931). As to conditions: HepG2 Attagene cis-factorial AP-1 reporter mRNA; actives raise or lower the signal. The method, boiled down:
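Cis-regulated reporter units transiently expressed in HepG2 report endogenous transcription-factor activity. Signal: reporter mRNA at 24 h, via RT-PCR and fluorescent capillary electrophoresis. Endpoint derived by bidirectional fitting, DMSO as negative control.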

Assay [5] in a line: ATG_AP_2_CIS: Attagene CIS-FACTORIAL HepG2 Assay for human Activator Protein 2 (AP-2) (AID 2282932). The conditions noted are these: HepG2 AP-2 cis-reporter, Attagene transcription factor profiling; actives raise or lower the signal. The method, boiled down: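 Transiently transfected HepG2 cells are exposed to chemical for 24 h. Reporter transcripts are then measured as fluorescence following RT-PCR and capillary separation, and gain- or loss-of-signal is fitted relative to DMSO.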

A short description of assay [6]: ATG_BRE_CIS: Attagene CIS-FACTORIAL HepG2 Assay for human Bone Morphogenetic Protein (BMP) Response Element (BRE) (AID 2282933). As to conditions: HepG2 BMP response element reporter, Attagene transcription factor profiling; actives raise or lower the signal. The method, boiled down: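 Endogenous transcription factor activity at a BMP response element was monitored in transfected HepG2 cells 24 h after dosing. Fluorescent RT-PCR products were resolved by capillary electrophoresis, and activity was fitted in both directions versus DMSO.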

Turning to `CC(=O)OC/C=C(C)/C=C/C=C(C)/C=C/C1=C(C)CCCC1(C)C`, the call in assay [1], in assay [2], in assay [3], in assay [5] and in assay [6] was inactive. The half-maximal activity concentration (AC50) in assay [4] was 40.6 µM (active).
